In the supplement of paper PMC12340641:

test system: HEK293FT dCK*-IKZF1; assay: relative growth recovery (pomalidomide 10 uM = 100%, DMSO = 0%); higher = more growth rescue (IKZF1 fusion degradation); conditions: compound concentration: 5 uM; AraC concentration: 0.3 uM; overnight pretreatment + 4 days AraC
How it was run: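 HEK293FT cells stably expressing a dCK*-IKZF1 fusion (300/well, 384-well) received 5 μM compound 2 h after seeding. After overnight at 37 °C they received a nucleoside suicide substrate at 0.3 μM plus medium for 4 days. On day 5, Hoechst 33342-stained nuclei were counted by whole-well imaging. Growth recovery was normalised per plate to a reference degrader (100%) and vehicle (0%); values are means of duplicates run on different days.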

**Q.** `CCCCCCC[n+]1ccc(-c2cc[n+](CCCCCCC)cc2)cc1` was tested. Which relative growth recovery did it give?
**A.** -3.88%

**Q.** Which relative growth recovery does the source give for `COc1cc2cc(c1Cl)N(C)C(=O)C[C@H](OC(=O)C(C)C)[C@]1(C)O[C@H]1[C@H](C)[C@@H]1C[C@@](O)(NC(=O)O1)[C@H](OC)/C=C/C=C(\C)C2` [Ansamitocin P-3] here?
**A.** -12.4%

**Q.** With `COC(=O)[C@@]12OC[C@]34[C@H]([C@@H](O)[C@@H]1O)[C@@]1(C)CC(=O)C(O)=C(C)[C@@H]1C[C@H]3OC(=O)[C@H](OC(=O)/C=C(\C)C(C)C)[C@@H]24` [Bruceantin] as the molecule, how does the relative growth recovery read?
**A.** -12.3%

**Q.** Which relative growth recovery does the source give for `O=c1[nH]c2ccccc2n1CCCN1CCC(n2c(=O)[nH]c3cc(Cl)ccc32)CC1` here?
**A.** 2.7%

**Q.** Which relative growth recovery does the source give for `CO[C@H]1[C@H](O)[C@H](O[C@H]2CC[C@@]3(C=O)[C@H](CC[C@@H]4[C@@H]3CC[C@]3(C)[C@@H](C5=CC(=O)OC5)CC[C@]43O)C2)O[C@@H](C)[C@@H]1O` [Peruvoside] here?
**A.** -12.7%

**Q.** With `O=[N+]([O-])c1cc(O)c(O)c([N+](=O)[O-])c1` as the molecule, how does the relative growth recovery read?
**A.** 0.23%

**Q.** `CCCCCCCCCCC(=O)O[C@H]1CC[C@H]2[C@@H]3CCC4=CC(=O)CC[C@]4(C)[C@H]3CC[C@]12C` [Testosterone (undecanoate)] was tested. Which relative growth recovery did it give?
**A.** -0.23%

**Q.** Which relative growth recovery does the source give for `CC(C)[C@]12O[C@H]1[C@@H]1O[C@]13[C@]1(O[C@H]1C[C@H]1C4=C(CC[C@@]13C)C(=O)OC4)[C@@H]2O` [Triptolide] here?
**A.** -12.8%

**Q.** Which relative growth recovery does the source give for `CO[C@@]12C(=COC(N)=O)c3c(O)c(N)c(C)c(O)c3N1C[C@@H]1N[C@@H]12` [Mitomycin C] here?
**A.** -6.43%
